Values joined by “and” are separate entries in the source; they are usually repeats but may differ in a detail not shown here. Identical values can stand only once. About 83,000 compounds went through this panel and 20% of them were active in at least one assay; those are over-represented in the sample as a whole.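 96-well plates, one dose, 48 hours. Percent growth reported; active if below 10.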 Active and inactive are the calls of the source.

This test relates to HL-60(TB) leukemia. Briefly: NCI-60 one-dose screen, 48 h (100 = growth as untreated, 0 = no growth, -100 = all killed). The settings on record: 10 µM unless noted.
On to `CN1CCC(c2ccccc2)(c2ccccc2)C(=O)C1`, for which the growth is 90.8% (inactive).

As to `Oc1ccc(Cc2ccccc2Cl)c(O)c1`, the growth was 97.4% (inactive).

As to `COCCn1c(-c2csc(-c3cn(C)c4ccc(OC)cc34)n2)cc2cccnc21`, the growth is 55.8% (inactive).

Turning to `COc1ccc(/C=C/C(=C/c2c(O)[nH]c3cc(Br)ccc23)N=O)cc1`, the growth was 119% (inactive).

`O=C1NC(=S)S/C1=C\c1cc(Br)ccc1O`: the growth is 83.9% (inactive).

Regarding `Nc1nc(SCC#CCCl)c2[nH]cnc2n1`, the growth is 11% (inactive).

Take `CCOC(=O)C1=C(N)Oc2c(sc3c(C)cccc23)C1c1ccc(OC)cc1` (stereo not given): the growth was 1.54% (active).

As for `C#CCOc1cccc(Nc2ncnc3ccc(NC(=O)CCl)cc23)c1`, the growth was -58.4% (active).

On to `NC(=O)c1cc(Br)cc(Br)c1NS(=O)(=O)c1ccccc1`, for which the growth is 92.6% (inactive).

With `O=C1/C(=C/c2ccc(-c3ccc(Br)cc3)o2)SC(=S)N1CCc1ccc(O)cc1`, the growth is 44.3% (inactive).

As for `O=C1/C(=C/c2cccs2)SC(=S)N1CCCN1CCOCC1`, the growth was 90.4% (inactive).

`CC(=O)c1cccc(NS(=O)(=O)c2cccc(C(=O)Nc3ccc(Br)cc3)c2)c1`: the growth was 48.7% [25 µM] (inactive).

As for `CCn1c(=S)sc2c(Nc3ccc(F)cc3)nc(-c3cccnc3)nc21`, the growth is 81.7% (inactive).

Take `CC(C)Cc1ccc(C(C)C(=O)NCc2ccc(Cn3c(=O)sn(CCCI)c3=O)cc2)cc1` (stereo not given): the growth is 74.9% (inactive) and -41.5% (active).

For `CC(C)C[C@H](NC(=O)[C@@H](Cc1ccccc1)n1ccc(Nc2ccccc2)cc1=O)B(O)O`, the growth is -7.72% (active).

`NC(Cc1c[nH]c2ccccc12)C(=O)O` (stereo not given): the growth was 108% (inactive) and 109% (inactive).

Regarding `CCCCCCCOc1c(OC)cc(C2CC(=O)Nc3c2c(C)nn3-c2nc3ccccc3[nH]2)cc1OC` (stereo not given), the growth is 10.5% (inactive).

As for `CCN1CCN(CCC(=O)Nc2cccc(-n3cc(-c4ccncc4)c(-c4ccc(Cl)c(OC)c4)n3)c2)CC1`, the growth is -42.1% (active).

Consider `Nc1nc2c(nnn2C2CC(O)C(CO)O2)c(=O)[nH]1` (stereo not given), for which the growth was 28.4% (inactive).

For `COC1=C(Br)C(=O)C(OC)=C(Br)C1=O`, the growth was 8.67% (active).

On to `COc1ccc(-c2cc(=O)c3c(O)cc(O)cc3o2)cc1`, for which the growth was 73.4% (inactive) and 103% (inactive).

`CCS/C(Nc1ccccc1)=C(\C#N)C(=O)N/N=C/c1ccc(Cl)cc1Cl`: the growth is -31.4% (active).

`COc1cc(OC)c(C(=O)/C=C/c2ccc(C(F)(F)F)cc2)c(OC)c1`: the growth is 45.1% (inactive).

Regarding `COc1cc2oc(-c3ccc(O)cc3)cc(=O)c2c(O)c1I`, the growth was 99% (inactive).

On to `CN(C)CCn1c(=O)c2c3cc4c(cc3n(CCN(C)C)c2c2ccc(Cl)cc21)OCO4`, for which the growth was 19.5% (inactive).

Take `CCCCCCCCCCCCCC(=O)Oc1ccc[nH]c1=O`: the growth was 97.1% (inactive).

Take `CN1C(=O)/C(=C/c2cn(-c3ccccc3)nc2-c2ccccc2)SC1=S`: the growth was 109% (inactive).

As for `O=C(Nc1cccc2ccccc12)NC1CC1`, the growth was 108% (inactive).

As for `CCOC(=O)C(=O)C(C(=O)OCC)c1ccccc1` (stereo not given), the growth was 95.6% (inactive).

As to `O=C(CC(=O)c1ccccc1F)Nc1ccc([N+](=O)[O-])cc1`, the growth is 98.2% (inactive).

`COc1cc2nc(Cl)nc(Nc3ccc(S(=O)(=O)Nc4nccs4)cc3)c2cc1OC`: the growth is 102% (inactive).

Regarding `Cn1c2ccccc2c2nnc(NCCCCO)nc21`, the growth is 139% (inactive).

`CCNC(=S)NN`: the growth was 100% (inactive).

In the case of `O=C(Nc1ccccc1Cl)Oc1ccc(-c2ccccc2)cc1`, the growth was 97.4% (inactive).

Regarding `CCCCCCCC[Si](OCC)(OCC)OCC`, the growth was 94.3% (inactive).

On to `Clc1ccc2c(c1)c(-c1ccccc1)nc1nncn12`, for which the growth was 112% (inactive).

As to `O=C(Cn1ccc(=O)[nH]c1=O)c1ccc([N+](=O)[O-])o1`, the growth is 87.1% (inactive).

On to `CN(C)C1CCN(Cc2ccc(NC(=O)c3cncc(C#Cc4cnc(N)c5ncccc45)c3)cc2C(F)(F)F)CC1`, for which the growth was 73.6% (inactive).

With `N/C(=N\N=C\c1cc2ccccc2s1)N/N=C/c1cc2ccccc2s1`, the growth was 94.4% (inactive).

As for `COc1cc(NCCCCN=C(N)N)c2ncccc2c1`, the growth is 103% (inactive).

The record behind these values is PubChem BioAssay (NCI).
